Measured values from PubChem BioAssay AID1671192 (National Center for Advancing Translational Sciences (NCATS), 2021).
Results filed as inconclusive are left out. Activity calls are given as the source filed them. Calls follow the shape of the dose curve; as a rule, active = well fitted curve in the direction sought with a large enough effect; inconclusive = small, poorly fitted or top-dose-only effect, or another doubt; inactive = no such curve, though single readings can be large or run the other way.

These compounds were tested against Polyunsaturated fatty acid lipoxygenase ALOX15 (Homo sapiens) (UniProt P16050) (assay: Counterscreen qHTS for inhibitors of human arachidonate 12S-lipoxygenase (ALOX12): ALOX15 Assay). Settings: purified ALOX15 enzyme activity; series mostly up to 110 µM.
Chain of Polyunsaturated fatty acid lipoxygenase ALOX15 (Homo sapiens) (P16050 whole entry, looked up): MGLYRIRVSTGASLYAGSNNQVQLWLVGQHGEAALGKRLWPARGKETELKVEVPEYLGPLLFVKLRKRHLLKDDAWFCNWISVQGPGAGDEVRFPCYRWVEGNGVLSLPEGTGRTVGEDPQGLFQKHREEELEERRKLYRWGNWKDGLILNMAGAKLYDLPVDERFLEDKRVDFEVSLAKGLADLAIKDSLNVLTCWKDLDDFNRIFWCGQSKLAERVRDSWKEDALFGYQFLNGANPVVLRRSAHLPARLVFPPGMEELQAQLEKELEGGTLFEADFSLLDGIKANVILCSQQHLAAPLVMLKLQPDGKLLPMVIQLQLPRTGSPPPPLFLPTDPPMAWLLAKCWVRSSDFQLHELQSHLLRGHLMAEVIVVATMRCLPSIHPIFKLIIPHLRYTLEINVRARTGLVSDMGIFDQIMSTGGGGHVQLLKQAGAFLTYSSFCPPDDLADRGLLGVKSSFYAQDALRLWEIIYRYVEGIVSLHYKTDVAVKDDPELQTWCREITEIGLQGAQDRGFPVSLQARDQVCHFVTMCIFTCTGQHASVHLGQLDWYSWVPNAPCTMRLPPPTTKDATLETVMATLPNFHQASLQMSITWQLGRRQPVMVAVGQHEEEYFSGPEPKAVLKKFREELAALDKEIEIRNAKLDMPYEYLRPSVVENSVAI
How it was run: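 Purified human ALOX15 (15hLO-1) at 40 nM in 25 mM HEPES, 0.01% Triton X-100, pH 7.5, preincubated with compound 15 min at RT. Then 50 uM arachidonic acid for 30 min; hydroperoxide detected by Fe-xylenol orange as the 573/405 nm absorbance ratio.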
For `Cn1nc(C2CCCN2)c2c(C(=O)NCc3ccncc3)cc(C3CC3)nc21` (stereo not drawn), the outcome was “inactive”.
With `CC(C)[S+](=O)([O-])N1CCN(c2ccc(C=O)cc2)C(=O)C1` the outcome was “inactive”.
For `COc1ccc(CNc2ncnc3c2CN(C2CCNC2)C(=O)CN3C)cc1OC` (stereo not drawn), the outcome was “inactive”.
With `CN1CC(=O)N(C2CCCNCC2)Cc2c(NCc3ccc4c(c3)OCO4)ncnc21` (stereo not drawn) the outcome was “inactive”.
For `CC(C)NC(=O)N1CNC(=O)C12CCN(C(=O)CN)CC2`, the outcome was “inactive”.
`O=C(c1ccc2c(c1)OCO2)N1CCCC2(CC(c3ccccc3)=NO2)C1` (stereo not drawn) was tested, and the outcome was “inactive”.
In the case of `Nc1ccc(CN2CCCC3(Cc4ccccc4CNC3=O)C2)cc1` (stereo not drawn), the outcome is reported as “inactive”.
`CCC(CC)Nc1ncnc2c1CN(C1CCCNCC1)C(=O)CN2C` (stereo not drawn) was tested, and the outcome was “inactive”.
In the case of `NCc1ccc(-c2cccc(C(F)(F)F)c2)cc1`, the outcome is reported as “inactive”.
In the case of `COc1ccc(CN2CC3(C2)C(=O)Nc2ccccc23)cc1`, the outcome is reported as “inactive”.
In the case of `CN1CCC(C(=O)N2Cc3ccccc3OC3(CCN(C(=O)N(C)C)CC3)C2)CC1`, the outcome is reported as “inactive”.
In the case of `O=C(c1ccc(C(F)(F)F)cc1)N1CCc2nc(C3CC3)nc(-c3ccc(Cl)cc3)c2C1`, the outcome is reported as “inactive”.
For `CN1CC(=O)N(C2CCCNC2)Cc2c(NCCc3ccccc3F)ncnc21` (stereo not drawn), the outcome was “inactive”.
For `CC(=O)NCCC(=O)N1Cc2ccccc2CC2(CCCN2CCc2ccc(C)cc2)C1` (stereo not drawn), the outcome was “inactive”.
`Cc1ccc(CN2CC3(Cc4ccccc4NC3=O)C2)cc1` was tested, and the outcome was “inactive”.
With `CN1CC(=O)N(C2CCCNCC2)Cc2c1ncnc2N1CCN(c2ccccn2)CC1` (stereo not drawn) the outcome was “inactive”.
With `COc1cc(CN2CCCCC23Cc2ccccc2CNC3=O)ccc1F` (stereo not drawn) the outcome was “inactive”.
`NCc1ccc(-c2ccc(OC(F)(F)F)cc2)cc1` was tested, and the outcome was “inactive”.
`Cc1ccccc1N(C)C1CN(C(=O)OC(C)(C)C)C1` was tested, and the outcome was “inactive”.
`O=C1NCc2ccccc2CC12CCN(Cc1ccc(-c3ccccc3)cc1)CC2` was tested, and the outcome was “inactive”.
`Cc1ccc(CN2CCCC23Cc2ccccc2CNC3=O)cc1` (stereo not drawn) was tested, and the outcome was “inactive”.
In the case of `CNC(C)c1c(F)cccc1F` (stereo not drawn), the outcome is reported as “inactive”.
In the case of `COc1cccc(O)c1CN1CCCC12Cc1ccccc1CNC2=O` (stereo not drawn), the outcome is reported as “inactive”.
With `CN1CCC(C(=O)N2Cc3ccccc3CC3(CCCN(CC4CCNCC4)C3)C2)CC1` (stereo not drawn) the outcome was “inactive”.
For `N#Cc1ccc(CN2CCC3(CN[S+](=O)([O-])c4cnccc4O3)C2)cc1` (stereo not drawn), the outcome was “inactive”.
For `O=C1NCc2ccccc2CC12CCN(Cc1ccccc1F)C2` (stereo not drawn), the outcome was “inactive”.
For `CCN(CC)CC(C)NC` (stereo not drawn), the outcome was “inactive”.
`O=C1Nc2ccccc2CN(CC2CCCCC2)C12CCNCC2` was tested, and the outcome was “inactive”.
`NCC(C1CCCCC1)N1CCCC1` (stereo not drawn) was tested, and the outcome was “inactive”.
In the case of `O=C1NCc2ccccc2CC12CCN(Cc1cc(F)ccc1F)C2` (stereo not drawn), the outcome is reported as “inactive”.
In the case of `O=C(N1CCOCC1)N1CCCC1c1nnc2n1CCNC2` (stereo not drawn), the outcome is reported as “inactive”.
`COc1cccc(N2C(=O)NC(=NC3CCCCC3)C23CCN(CC2CC2)CC3)c1` was tested, and the outcome was “inactive”.
`O=C(N1CCCCC1)N1CCN(c2ccc(Cl)nn2)C(=O)C1` was tested, and the outcome was “inactive”.
With `O=C(O)CCCC(=O)N1Cc2ccccc2CC2(CCCN(Cc3ccncc3)C2)C1` (stereo not drawn) the outcome was “inactive”.
For `CN1CC(=O)N(C2CCNCC2)Cc2c(NC3CCCCC3)ncnc21`, the outcome was “inactive”.
With `Cc1ccc(C(=O)N2CCn3c(nnc3C3CCNCC3)C2)cc1` the outcome was “inactive”.
With `COc1cccc([S+](=O)([O-])N2CCn3c(nn(-c4ccc(Cl)cc4)c3=O)C2)c1` the outcome was “inactive”.
In the case of `Cc1ccsc1CN1CCC2(Cc3ccccc3CNC2=O)C1` (stereo not drawn), the outcome is reported as “inactive”.
